# Tb hexokinase = T. brucei hexokinase 1 inhibition. recombinant TbHK1, G6PDH-coupled NADH A340. inhibition, % at 10 µM. 0.11% of 220,000 active. AID 1430;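 active = inhibition of 50% or more in the single-dose primary screen; inactive = inhibition below 50%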
# Ins promoter up = MIN6 insulin promoter up-regulation; 0.3% of 190,000 active; z-score at 5 µM; MIN6 insulin promoter-GFP reporter, high-content imaging; active compounds read high;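 active = z-score above 3 at 5 µM with at least 500 cells counted in the well; inconclusive = wells under 500 cells, flagged as cytotoxic or low count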
# HSV replic up = HSV replication enhancement. HSV replication augmentation in cells, fold increase. maximum fold increase. 0.005% of 220,000 active. AID 1956; in the data active = maximum fold increase above about 1.5; inconclusive = no clear call, values can overlap the other calls; tested in PC3 cells
# ROMK mod = modulators of human ROMK potassium channel. 2% of 130,000 active. P48048. B-score at 10 µM. Tet-inducible ROMK, thallium flux fluorescence; actives lie on both sides;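 active = signal ratio slope over the read window, or its plate-corrected B-score, at least 3 SD from the plate mean, either direction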;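 note: B-score of the F/F0 ratio slope over 7 to 12 s after thallium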
# Target sequence (P48048 whole entry, looked up): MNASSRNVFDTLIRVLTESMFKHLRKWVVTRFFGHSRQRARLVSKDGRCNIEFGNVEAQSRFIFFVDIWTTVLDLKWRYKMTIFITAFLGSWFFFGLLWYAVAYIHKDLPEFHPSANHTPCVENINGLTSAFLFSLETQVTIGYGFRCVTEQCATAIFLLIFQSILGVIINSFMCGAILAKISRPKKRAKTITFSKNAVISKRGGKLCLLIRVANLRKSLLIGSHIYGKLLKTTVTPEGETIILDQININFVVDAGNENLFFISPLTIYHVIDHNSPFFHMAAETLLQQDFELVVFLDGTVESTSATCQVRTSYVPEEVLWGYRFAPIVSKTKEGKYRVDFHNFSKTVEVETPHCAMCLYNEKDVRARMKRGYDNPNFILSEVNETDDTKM
# INS promoter inh = TRM-6 insulin promoter activity inhibition; TRM-6 cells (human fetal islet line), insulin promoter-eGFP reporter, imaging; reporter expression induced with tamoxifen; inhibition, % at 2 µM; 0.9% of 130,000 active;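 active = inhibition above the mean plus 3 SD, with well images judged a real hit on visual review, cut at about 60% in these data, passing the limit was not always enough; inconclusive = inhibition over the cutoff but images rejected on review; inactive = inhibition not above the cutoff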
# ROMK hit retest = retested hit modulating human ROMK potassium channel. shares compounds with ROMK mod. normalized thallium flux (F/F0 slope) at 10 µM. AID 1917. 54% of 3,000 active. ROMK thallium flux, fluorescence ratio; active compounds read low;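 active = Flux at 10 µM at least 3 SD below or above vehicle control mean in one or both replicates; inconclusive = no clear call, values can overlap the other calls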
# Numbers without * were called inactive; i = inactive; ? = inconclusive; / = no result given. Only a selection was taken, and hits are over-represented in it overall.
SMILES,Tb hexokinase,Ins promoter up,HSV replic up,ROMK mod,INS promoter inh,ROMK hit retest
CN1CCN(CCCN2c3ccccc3Sc3ccc(Cl)cc32)CC1,-12,0.02,i,/,-14,0.048*
NC(=O)CSc1nnc(Cn2c(=O)sc3ccccc32)n1CCc1ccccc1,-2,-0.15,i,/,/,/
COc1ccc(C(=O)NCCSC2CCCCC2)cc1,18,0.14,i,-2.2*,-7,?
O=S(=O)(c1cccc(S(=O)(=O)N2CCCC2)c1)c1cccc(S(=O)(=O)N2CCCC2)c1,5,0.63,i,-5.7*,/,0.066*
C=CCN1C=CC(=CC=C(C#N)C#N)C=C1,1,/,/,-7.5*,/,0.034*
CSc1ncccc1C(=O)Nc1ccc(F)c(F)c1F,0,-0.76,i,-0.47,50,/
CC1CCCC(C)N1C(=O)Cn1c(SCC(=O)NCc2ccc3c(c2)OCO3)nc2ccccc21 (stereo not given),3,-1.2,i,-3.9*,/,0.061*
CCc1nc(N[C@H](C(=O)O)C(C)C)c2oc3ccccc3c2n1,-1,0.35,i,/,/,/
CCOc1ccc(S(=O)(=O)NC(C)C)cc1C(N)=O,-1,-0.34,i,-0.018,/,/
COc1ccc(CNC(=O)C2(C)Cc3ccccc3C(=O)O2)cc1 (stereo not given),-2,0.36,i,0.55,-35,/
CCCCNC(=S)NNC(=O)c1c(C)nc2ccccn12,-1,/,i,0.064,14,/
COc1ccc(C(CC(=O)O)NC(=O)COc2ccc(C)cc2)cc1OC (stereo not given),7,-0.1,i,-0.034,-17,/
CCOC(=O)NNC(=O)NCCCCCCNC(=O)NNC(=O)OCC,-6,0.22,i,0.11,/,/
CCOc1ccc(C(=O)/C=C/Nc2ccc(S(=O)(=O)Nc3onc(C)c3C)cc2)cc1,-21,1.4,i,2.7*,-138,0.089
CC(C)C1CC(CCNCc2ccc3c(c2)OCO3)(c2ccccc2)CCO1 (stereo not given),4,-1.1,i,-2.9*,/,0.055*
O=C(O)/C(=C\c1ccccc1OC(F)F)Sc1nnc(-c2ccc(F)cc2)o1,-10,0.1,i,-3*,-14,0.056*
CNc1nc(Cl)nc(NC(C)(C)C)n1,-3,/,i,/,0,/
CC(C)OCCCNC(=O)c1ccc(NS(C)(=O)=O)cc1,5,-0.46,/,/,-9,0.076
CCCCNC(=O)/C(C#N)=C/c1cccnc1,32,0.21,i,-3.3*,0,0.05*
COc1ccc(N=C2S/C(=C\c3ccc(N4CCOCC4)o3)C(=O)N2CCc2c[nH]c3ccccc23)cc1,-14,/,i,/,43,0.058*
COc1ccc(CNC(=O)c2ccc(CS(=O)(=O)Cc3ccccc3F)o2)cc1,-1,-0.04,i,-0.42,33,/
N#CCOc1nc(N2CCOCC2)nc(N2CCOCC2)n1,1,-0.83,i,-0.023,24,/
CCC(C)NC(=O)COC(=O)c1ccc(Cl)cc1O (stereo not given),-7,0.31,i,0.097,-47,/
N#C/C(=C\c1cccnc1)C(=O)NC1CCCCC1,1,2.7,i,-5.3*,-10,0.036*
Cc1cc(C)n2nc(SCC(=O)c3cc(C)n(-c4cc(C)on4)c3C)nc2n1,-3,?,i,/,/,0.078
SMILES,Tb hexokinase,Ins promoter up,HSV replic up,ROMK mod,INS promoter inh,ROMK hit retest
CNc1nc(C)cc(C)c1S(=O)(=O)c1ccc(C)cc1,-15,/,i,/,-79,/
COc1ccccc1-c1nc(-c2ccncc2)no1,1,-0.2,i,/,18,/
CC1CCN(C(=O)C2CCN(S(=O)(=O)c3cccc4nonc34)CC2)CC1,-5,-0.34,i,/,-14,/
O=C(O)CS(=O)CC(=O)Nc1cccc(C(F)(F)F)c1 (stereo not given),-2,-0.07,i,0.3,18,/
O=C1Nc2ccccc2/C1=C/C(=O)c1cccs1,-20,0.24,i,-5.6*,16,0.039*
Cc1ccc(S(=O)(=O)N(C)Cc2ccc(C(=O)N/N=C/c3ccc(OC(F)F)cc3)cc2)cc1,8,-0.03,i,0.49,13,/
CCN1C(=O)/C(=C\C(=O)c2cccs2)c2cc(Br)ccc21,-1,-0.95,i,-2.2,-94,/
O=C(Nc1ccc2oc(-c3cccnc3)nc2c1)c1cccnc1,-5,-0.2,i,-5.1*,/,0.08
Cc1cc(NCCCCO)n2c(nc3ccccc32)c1C#N,-10,-0.25,i,0.67,-105,/
CCCS(=O)(=O)c1c(S(=O)(=O)CCC)c2ccc(C(N)=O)cn2c1C(=O)c1ccc(OC)cc1,-6,/,i,-2.7,11,0.061*

# Bioassay records as filed in PubChem BioAssay.
